# Data as given in PubChem BioAssay (NCATS).
# Records with an inconclusive call do not appear. A call without a number means that no potency is given here. Active and inactive are the calls of the source. Unless noted, calls come from the whole dose curve; as a rule, active = well fitted curve in the direction sought with a large enough effect; inconclusive = small, poorly fitted or top-dose-only effect, or another doubt; inactive = no such curve, though single readings can be large; an effect the other way counts as inactive or inconclusive.
# Assays:
# [1] = molecular target: Thioredoxin reductase 1, cytoplasmic (Rattus norvegicus) (UniProt O89049); assay: qHTS Assay for Inhibitors of Mammalian Selenoprotein Thioredoxin Reductase 1 (TrxR1) (AID 488773); conditions: Potency: inhibition; note: nearly all actives have a fitted effect of over 40% in size; note: potency is the fitted concentration of half-maximal effect
# Chain of Thioredoxin reductase 1, cytoplasmic (Rattus norvegicus) (O89049 whole entry, looked up): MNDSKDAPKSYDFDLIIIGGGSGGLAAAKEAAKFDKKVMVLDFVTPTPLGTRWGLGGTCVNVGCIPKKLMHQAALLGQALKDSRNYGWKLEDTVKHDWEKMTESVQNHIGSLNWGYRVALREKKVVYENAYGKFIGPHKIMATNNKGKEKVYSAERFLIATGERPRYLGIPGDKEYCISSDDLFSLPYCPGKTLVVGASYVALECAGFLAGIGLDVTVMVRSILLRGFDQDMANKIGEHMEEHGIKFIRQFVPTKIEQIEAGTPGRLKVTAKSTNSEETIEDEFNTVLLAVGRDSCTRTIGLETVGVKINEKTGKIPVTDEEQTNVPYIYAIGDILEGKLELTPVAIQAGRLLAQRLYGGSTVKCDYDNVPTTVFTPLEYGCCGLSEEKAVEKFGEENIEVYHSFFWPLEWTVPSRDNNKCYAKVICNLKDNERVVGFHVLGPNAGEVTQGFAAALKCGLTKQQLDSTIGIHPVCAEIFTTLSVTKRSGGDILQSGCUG
# Method in brief: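 Inhibition is scored from the loss of NADPH fluorescence between first and last reads of an 8-min kinetic run. Selenite (400 uM) was the substrate, added after 15 min compound preincubation at room temperature.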
# [2] = molecular target: Flap endonuclease 1 (Homo sapiens) (UniProt P39748); assay: qHTS Validation Assay for the Inhibitors of Human Flap endonuclease 1 (FEN1) (AID 488816)
# Chain of Flap endonuclease 1 (Homo sapiens) (P39748 whole entry, looked up): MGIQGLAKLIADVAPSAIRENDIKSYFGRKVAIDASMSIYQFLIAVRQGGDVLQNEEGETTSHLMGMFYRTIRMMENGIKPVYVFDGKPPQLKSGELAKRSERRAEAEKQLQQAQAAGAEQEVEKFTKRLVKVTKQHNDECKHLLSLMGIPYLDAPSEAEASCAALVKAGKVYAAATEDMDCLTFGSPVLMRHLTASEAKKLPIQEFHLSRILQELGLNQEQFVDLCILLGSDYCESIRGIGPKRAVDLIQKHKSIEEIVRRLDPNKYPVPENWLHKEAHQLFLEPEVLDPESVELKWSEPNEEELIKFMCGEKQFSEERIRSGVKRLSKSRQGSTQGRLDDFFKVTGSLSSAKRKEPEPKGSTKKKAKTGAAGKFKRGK
# Method in brief: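 Enzyme reagent 10 nM; cpds pinned; 15 min RT preinc.; substrate 50 nM final; reads t=0 and 15 min; no-enzyme buffer wells as neg. control; normalized data, 4-parameter Hill fit.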
# [3] = molecular target: M-phase phosphoprotein 8 (Homo sapiens) (UniProt Q99549); assay: qHTS Validation Assay for Inhibitors for MPP8 Chromodomain Interactions with Methylated Histone Tails (AID 488949);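 note: AlphaScreen signal from MPP8 chromodomain bound to biotinylated H3K9me3 peptide; top concentration of the series differs between compounds; nearly all actives have a fitted effect of over 55% in size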
# Chain of M-phase phosphoprotein 8 (Homo sapiens) (Q99549 whole entry, looked up): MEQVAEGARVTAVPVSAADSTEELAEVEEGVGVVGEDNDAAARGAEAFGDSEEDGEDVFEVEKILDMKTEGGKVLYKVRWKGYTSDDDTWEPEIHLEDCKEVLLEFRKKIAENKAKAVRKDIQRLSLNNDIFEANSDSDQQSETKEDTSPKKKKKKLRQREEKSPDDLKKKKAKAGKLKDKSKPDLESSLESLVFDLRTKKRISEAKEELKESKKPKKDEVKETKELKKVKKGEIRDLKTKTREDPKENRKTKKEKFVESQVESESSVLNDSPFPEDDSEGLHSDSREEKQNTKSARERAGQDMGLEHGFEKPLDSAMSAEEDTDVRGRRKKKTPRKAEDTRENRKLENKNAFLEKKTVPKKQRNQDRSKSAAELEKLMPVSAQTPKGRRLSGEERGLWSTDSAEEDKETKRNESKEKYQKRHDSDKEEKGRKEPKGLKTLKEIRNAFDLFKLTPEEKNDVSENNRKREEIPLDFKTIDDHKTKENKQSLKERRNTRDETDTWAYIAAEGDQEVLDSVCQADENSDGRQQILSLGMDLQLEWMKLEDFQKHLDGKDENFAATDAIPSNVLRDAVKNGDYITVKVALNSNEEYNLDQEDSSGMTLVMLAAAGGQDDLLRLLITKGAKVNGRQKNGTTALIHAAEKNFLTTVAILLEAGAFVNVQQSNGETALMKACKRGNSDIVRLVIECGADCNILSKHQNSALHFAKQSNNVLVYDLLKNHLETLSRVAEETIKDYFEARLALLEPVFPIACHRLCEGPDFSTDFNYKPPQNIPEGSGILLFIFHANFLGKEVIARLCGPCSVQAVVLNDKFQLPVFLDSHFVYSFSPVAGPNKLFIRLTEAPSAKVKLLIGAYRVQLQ
# Method in brief: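 AlphaScreen proximity signal from streptavidin donor and Ni-chelate acceptor beads (10 ug/mL each) reported binding of MPP8 to trimethyl-K9 H3(1-18) peptide, both at 50 nM. The complex formed 30 min before a 30 min compound exposure at room temperature, in PBS pH 7.4.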
# [4] = molecular target: Chromobox protein homolog 1 (Homo sapiens) (UniProt P83916); assay: qHTS Validation Assay for Inhibitors of HP1-beta Chromodomain Interactions with Methylated Histone Tails (AID 488953);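 note: loss of AlphaScreen luminescence from HP1-beta binding biotinylated H3K9me3 peptide; series mostly up to about 110 µM; nearly all actives have a fitted effect of over 50% in size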
# Method in brief: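 Disruption of preformed HP1-beta:H3K9me3 peptide complexes (both 50 nM, PBS pH 7.4 with 0.01% Tween-20) is measured by AlphaScreen after 30 min compound exposure at room temperature, using streptavidin donor and nickel chelate acceptor beads at 10 ug/mL final.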
# [5] = molecular target: Methanococcus maripaludis chaperonin (MmCpn) (UniProt Q6LX38); assay: High-Throughput Screening for Modulators of Cytosolic Chaperonin Activity: MmCpn Primary Screen (AID 488978);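 note: 50 nM MmCpn enzyme hydrolysing 30 µM ATP at 37 °C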
# Chain of Methanococcus maripaludis chaperonin (MmCpn) (Q6LX38 1-543): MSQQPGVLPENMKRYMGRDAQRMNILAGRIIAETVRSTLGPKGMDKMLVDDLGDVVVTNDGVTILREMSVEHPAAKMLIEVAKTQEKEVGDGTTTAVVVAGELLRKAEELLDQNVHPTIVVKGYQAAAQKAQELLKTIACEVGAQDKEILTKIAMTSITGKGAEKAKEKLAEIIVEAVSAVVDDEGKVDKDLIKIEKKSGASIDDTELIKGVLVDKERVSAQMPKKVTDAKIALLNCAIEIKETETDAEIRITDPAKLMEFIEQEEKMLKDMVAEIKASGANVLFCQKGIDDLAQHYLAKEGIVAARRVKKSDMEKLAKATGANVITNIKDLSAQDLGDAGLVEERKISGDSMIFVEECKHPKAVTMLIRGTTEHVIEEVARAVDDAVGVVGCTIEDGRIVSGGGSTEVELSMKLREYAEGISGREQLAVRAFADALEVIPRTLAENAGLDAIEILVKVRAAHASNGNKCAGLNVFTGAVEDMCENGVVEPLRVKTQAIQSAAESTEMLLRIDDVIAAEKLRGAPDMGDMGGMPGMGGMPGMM
# Method in brief: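 ATPase activity of 50 nM MmCpn was assayed with 30 uM ATP, 10 minutes at 37C, after a 5 min compound preincubation at room temperature. ADP production was read as HTRF emission at 590 and 665 nm.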
# [6] = molecular target: Transient receptor potential cation channel subfamily V member 1 (Homo sapiens) (UniProt Q8NER1); assay: HTS Assay for Compounds that Act as Enhancers of the Vanilloid Receptor 1 (AID 488979)
# Chain of Transient receptor potential cation channel subfamily V member 1 (Homo sapiens) (Q8NER1 whole entry, looked up): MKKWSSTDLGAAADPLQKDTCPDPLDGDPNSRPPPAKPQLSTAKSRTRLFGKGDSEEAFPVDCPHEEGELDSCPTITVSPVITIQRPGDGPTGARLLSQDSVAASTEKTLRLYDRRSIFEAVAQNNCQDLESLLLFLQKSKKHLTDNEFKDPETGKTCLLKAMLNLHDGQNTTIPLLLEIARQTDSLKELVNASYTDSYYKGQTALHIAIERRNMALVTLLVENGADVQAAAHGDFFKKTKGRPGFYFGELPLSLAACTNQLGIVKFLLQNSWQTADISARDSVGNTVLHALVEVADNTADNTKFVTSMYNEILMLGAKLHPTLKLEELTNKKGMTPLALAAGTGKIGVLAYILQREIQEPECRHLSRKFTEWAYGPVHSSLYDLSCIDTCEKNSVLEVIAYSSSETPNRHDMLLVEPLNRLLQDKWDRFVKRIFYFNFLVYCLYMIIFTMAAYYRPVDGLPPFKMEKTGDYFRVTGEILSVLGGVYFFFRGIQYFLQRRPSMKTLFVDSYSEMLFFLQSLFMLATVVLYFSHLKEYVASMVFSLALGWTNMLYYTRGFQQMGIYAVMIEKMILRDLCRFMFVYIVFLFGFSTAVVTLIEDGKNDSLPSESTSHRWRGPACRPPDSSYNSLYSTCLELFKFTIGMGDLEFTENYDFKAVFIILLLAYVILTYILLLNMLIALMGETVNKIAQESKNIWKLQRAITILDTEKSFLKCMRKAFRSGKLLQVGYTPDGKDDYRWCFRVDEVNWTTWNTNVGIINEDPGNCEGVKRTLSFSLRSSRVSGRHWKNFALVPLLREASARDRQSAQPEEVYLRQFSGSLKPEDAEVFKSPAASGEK
# Method in brief: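 TRPV1 cells loaded with Fluo-8 calcium dye; compound added and Ca2+ signal (ex 480/em 520 nm) followed 3 min, then capsaicin at EC20 added and read 2 more min to detect enhancement.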
# [7] = molecular target: Thyrotropin receptor (Homo sapiens) (UniProt P16473); assay: qHTS Assay for Antagonists of the Thyroid Stimulating Hormone Receptor (AID 488980); note: series mostly up to about 58 µM
# Method in brief: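 Inhibition of cAMP raised by EC80 TSH (4 nM final) was read by HTRF, with lysate cAMP competing against cAMP-d2 for cryptate antibody after 30 min at room temperature. The cells were transfected HEK293 held in phosphodiesterase inhibitor RO 20-1724 at 70 uM.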
# [8] = molecular target: D(1A) dopamine receptor (Homo sapiens) (UniProt P21728); assay: HTS Assay for Allosteric Agonists of the Human D1 Dopamine Receptor: Primary Screen for Agonists (AID 488981)
# Chain of D(1A) dopamine receptor (Homo sapiens) (P21728 whole entry, looked up): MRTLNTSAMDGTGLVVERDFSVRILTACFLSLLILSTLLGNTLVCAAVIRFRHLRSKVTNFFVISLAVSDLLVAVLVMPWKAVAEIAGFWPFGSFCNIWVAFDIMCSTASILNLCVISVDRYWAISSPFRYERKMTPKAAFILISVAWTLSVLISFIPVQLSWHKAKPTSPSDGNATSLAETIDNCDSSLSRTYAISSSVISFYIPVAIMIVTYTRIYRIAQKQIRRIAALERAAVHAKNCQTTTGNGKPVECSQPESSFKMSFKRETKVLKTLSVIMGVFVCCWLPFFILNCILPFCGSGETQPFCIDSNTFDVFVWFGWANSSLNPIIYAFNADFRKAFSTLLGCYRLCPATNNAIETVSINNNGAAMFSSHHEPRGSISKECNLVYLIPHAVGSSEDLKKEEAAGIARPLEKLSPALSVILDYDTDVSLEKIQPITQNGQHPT
# Method in brief: (§1)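 Tetracycline-induced HEK293 Trex D1 cells with forced coupling to calcium, loaded with no-wash calcium dye; kinetic fluorescence read 180 s after compound addition for agonism, then a further 180 s after an EC20 dopamine challenge for potentiation.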
# [9] = molecular target: D(1A) dopamine receptor (Homo sapiens) (UniProt P21728); assay: HTS Assay for Allosteric Agonists of the Human D1 Dopamine Receptor: Primary Screen for Potentiators (AID 488982)
# Method in brief: as §1
# [10] = molecular target: D(1A) dopamine receptor (Homo sapiens) (UniProt P21728); assay: HTS Assay for Allosteric Agonists of the Human D1 Dopamine Receptor: Primary Screen for Antagonists (AID 488983);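 note: calcium flux response to an EC80 dopamine challenge measured with no-wash dye; nearly all actives have a fitted effect of over 65% in size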
# Method in brief: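 Kinetic fluorescence at 1 cycle/sec tracked intracellular calcium in force-coupled, tetracycline-inducible HEK293 T-REx D1 cells. Loss of response to an EC80 dopamine dose, given 180 s after compound, marked antagonists.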
# [11] = molecular target: Thyrotropin-releasing hormone receptor (Homo sapiens) (UniProt P34981); assay: qHTS for Small Molecule Agonists and Allosteric Enhancers of Human TRH Receptor: Validation Screen for Agonists (AID 493127;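 active = calcium activation more than 3 SD above the typical response in the agonist read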;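 note: intracellular calcium rise by fluo-8 fluorescence before TRH EC20 addition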); conditions: TRH receptor agonist cell assay; at 2 µM; stronger effect = higher value
# Chain of Thyrotropin-releasing hormone receptor (Homo sapiens) (P34981 whole entry, looked up): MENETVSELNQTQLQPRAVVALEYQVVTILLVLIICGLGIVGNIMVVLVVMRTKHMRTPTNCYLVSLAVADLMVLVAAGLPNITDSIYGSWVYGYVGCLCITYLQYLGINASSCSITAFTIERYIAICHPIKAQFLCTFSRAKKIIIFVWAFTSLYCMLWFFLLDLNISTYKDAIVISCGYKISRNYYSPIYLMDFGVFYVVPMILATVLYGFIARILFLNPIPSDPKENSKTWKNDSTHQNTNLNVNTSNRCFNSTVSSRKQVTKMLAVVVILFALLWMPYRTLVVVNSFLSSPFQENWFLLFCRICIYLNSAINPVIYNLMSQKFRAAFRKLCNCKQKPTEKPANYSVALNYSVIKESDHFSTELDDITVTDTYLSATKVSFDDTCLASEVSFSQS
# Method in brief: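 Compounds are added by online pintool to dye-loaded TRHR cells while fluorescence is recorded every second. A rise in calcium signal during the agonist read marks activation; a later 10 nM TRH addition (EC20) serves the separate enhancer mode.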
# [12] = qHTS for Inhibitors of Cell Surface uPA Generation: Validation Assay (AID 493164);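 note: RAW 264.7 macrophage cells exposed to compound for 18 h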
# Method in brief: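 ATP-Lite luminescence read-out: ATP remains high when uPA activity-dependent LF translocation into the cytoplasm is blocked. RAW 264.7 cells, 18 h compound exposure at 37 C; 7-point titration, 2.45 nM to 38.3 uM final.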
# [13] = molecular target: Peptidyl-prolyl cis-trans isomerase NIMA-interacting 1 (Homo sapiens) (UniProt Q13526); assay: qHTS Validation Assay to Find Inhibitors of Pin1 (AID 504536; active = well fitted inhibition curve with a large enough effect in the polarisation, with a control signal flat, not every such curve was filed as active; the % refers to the polarisation)
# Chain of Peptidyl-prolyl cis-trans isomerase NIMA-interacting 1 (Homo sapiens) (Q13526 whole entry, looked up): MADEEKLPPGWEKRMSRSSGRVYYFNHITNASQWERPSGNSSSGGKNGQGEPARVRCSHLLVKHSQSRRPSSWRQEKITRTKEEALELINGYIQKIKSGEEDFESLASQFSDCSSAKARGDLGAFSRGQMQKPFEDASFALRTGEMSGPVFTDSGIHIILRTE
# Method in brief: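 Fluorescence polarization competition: compounds (titration) displace HiFluor-488-labeled Pin1-1b peptide from Pin1 (0.3 uM final) in pH 7.5 HEPES buffer with DTT, 10 min at room temperature; %Activity normalized to no-enzyme wells, curves fitted.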
# [14] = molecular target: Phosphoglycerate kinase, glycosomal (Trypanosoma brucei brucei) (UniProt P07378); assay: qHTS Validation Assay to Find Inhibitors of Phosphoglycerate Kinase (AID 504547)
# Chain of Phosphoglycerate kinase, glycosomal (Trypanosoma brucei brucei) (P07378 whole entry, looked up): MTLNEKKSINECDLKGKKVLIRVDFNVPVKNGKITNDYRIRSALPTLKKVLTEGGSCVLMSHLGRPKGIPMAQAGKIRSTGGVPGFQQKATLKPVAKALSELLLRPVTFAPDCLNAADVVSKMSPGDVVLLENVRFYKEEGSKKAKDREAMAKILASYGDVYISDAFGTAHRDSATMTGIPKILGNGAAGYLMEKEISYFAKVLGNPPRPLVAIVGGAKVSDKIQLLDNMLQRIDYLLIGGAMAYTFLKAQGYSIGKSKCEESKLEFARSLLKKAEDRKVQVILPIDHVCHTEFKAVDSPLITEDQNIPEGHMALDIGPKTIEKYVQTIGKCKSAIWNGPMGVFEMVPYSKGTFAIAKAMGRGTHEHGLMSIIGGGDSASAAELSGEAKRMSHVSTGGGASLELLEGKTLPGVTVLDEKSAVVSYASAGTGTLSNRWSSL
# Method in brief: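 Compounds are pinned into the substrate/PGK mixture, and GAPDH (100nM final) is added to start the reaction by producing 1,3-BPG. After 60 minutes at room temperature, Kinase-Glo Plus is added and luminescence is measured 10 minutes later.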
# [15] = Validation screen for small molecules that induce genotoxicity in human embryonic kidney (HEK293T) cells expressing luciferase-tagged ELG1 (AID 493106)
# Method in brief: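 Cells were dispensed at 2,000 per well, then 23 nL compound or DMSO was pinned in. After 16 hr at 37 °C and 5% CO2, ONE-Glo reagent was added. Luciferase activity was measured following 30 min at room temperature.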
# [16] = Nrf2 qHTS screen for inhibitors: Validation (AID 493153; active = well fitted inhibition curve with a large enough effect in the main read-out, with a control signal flat, not every such curve was filed as active); conditions: Potency: luciferase luminescence; viability change: measured here: cytotoxicity max response
# Method in brief: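 A549 ARE_Fluc, 5% FBS OPTI-MEM; cpd titration, 18-24 h, 37°C/5% CO2. Read 1: CellTiter-Fluor (Ex 405/Em 525), cytotox. Read 2: luciferase lum, Nrf2 activity.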
# [17] = Validation screen for small molecules that induce DNA re-replication in SW480 colon adenocarcinoma cells (AID 504364)
# Method in brief: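 Image-based qHTS: compounds were incubated with SW480 cells for 48 hr, nuclei stained with Hoechst, and per-nucleus fluorescence intensity scanned to flag cells with excess DNA content.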
# [18] = molecular target: ATPase family AAA domain-containing protein 5 (Homo sapiens) (UniProt Q96QE3); assay: Validation screen for small molecules that inhibit ELG1-dependent DNA repair in human embryonic kidney (HEK293T) cells expressing luciferase-tagged ELG1 (AID 493107);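 note: cells co-treated with the DNA-damaging agent 5-fluorouridine alongside compound; series mostly up to about 46 µM; inhibitors lower the ELG1-luciferase luminescence signal; nearly all actives have a fitted effect of over 70% in size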
# Method in brief: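 Cells are dispensed in 1536-well format, then 5-fluorouridine and compound are pinned in. After a 16 hr incubation at 37 °C and 5% CO2, ONE-Glo is added and luciferase measured on a CCD imager.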
# [19] = molecular target: Galactokinase (Homo sapiens) (UniProt P51570); assay: qHTS Validation Assay for Inhibitors of Human Galactokinase (GALK) (AID 493189)
# Chain of Galactokinase (Homo sapiens) (P51570 whole entry, looked up): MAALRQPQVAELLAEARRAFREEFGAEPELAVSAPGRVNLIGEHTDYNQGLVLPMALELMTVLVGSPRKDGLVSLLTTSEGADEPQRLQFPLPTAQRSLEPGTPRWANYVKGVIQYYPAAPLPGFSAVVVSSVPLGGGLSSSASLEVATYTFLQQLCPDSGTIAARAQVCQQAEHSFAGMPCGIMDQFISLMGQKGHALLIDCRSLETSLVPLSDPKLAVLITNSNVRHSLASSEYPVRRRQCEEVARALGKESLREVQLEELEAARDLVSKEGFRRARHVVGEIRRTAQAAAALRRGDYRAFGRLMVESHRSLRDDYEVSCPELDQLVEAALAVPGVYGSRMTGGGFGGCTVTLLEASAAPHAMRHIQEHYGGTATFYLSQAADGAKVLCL
# Method in brief: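 Inhibition was measured as remaining ATP, detected by luciferase luminescence after a 1 h room-temperature reaction. Final conditions: 5 nM GALK, 100 uM galactose, 35 uM ATP, pH 8.0 HEPES buffer.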
# [20] = molecular target: ATP-dependent 6-phosphofructokinase (Trypanosoma brucei brucei) (UniProt O15648); assay: qHTS Assay to Find Inhibitors of T. brucei phosphofructokinase: hit validation (AID 492961);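 note: luminescence reports ADP formed as PFK phosphorylates fructose-6-phosphate with ATP; series mostly up to about 51 µM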
# Method in brief: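 Inhibition of parasite PFK is measured as reduced ADP formation, quantified via luciferase after ATP depletion. Assay used 0.1 mM ATP, 0.5 mM F6P, 1.25 nM enzyme, 45 min incubation.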
compound,measurement,setting,value
Nc1ncn([C@@H]2O[C@H](CO)[C@@H](O)[C@H]2O)c(=O)n1,Potency,[1],inactive
same,Potency,[2],inactive
same,Potency,[3],inactive
same,Potency,[4],inactive
same,outcome,[5],inactive
same,outcome,[6],inactive
same,outcome,[7],inactive
same,Potency,[8],inactive
same,Potency,[9],inactive
same,Potency,[10],inactive
same,activation,[11],1.31% (inactive)
same,outcome,[12],inactive
same,outcome,[13],inactive
same,outcome,[14],inactive
CCCCNc1c(C(=O)OCC)c(C)nc2c1cnn2CC,Potency,[1],inactive
same,Potency,[2],inactive
same,Potency,[3],inactive
same,Potency,[4],inactive
same,outcome,[5],inactive
same,outcome,[6],inactive
same,outcome,[7],inactive
same,Potency,[8],inactive
same,Potency,[15],inactive
same,Potency,[16],inactive
same,viability change,[16],2.43%
same,outcome,[12],inactive
same,outcome,[17],inactive
same,outcome,[13],inactive
same,outcome,[14],inactive
CCN1CCc2nc(N)oc2CC1,Potency,[1],29.9 µM (active)
same,Potency,[2],inactive
same,Potency,[3],inactive
same,Potency,[4],inactive
same,outcome,[5],inactive
same,outcome,[6],inactive
same,outcome,[7],inactive
same,Potency,[8],inactive
same,Potency,[10],inactive
same,Potency,[15],inactive
same,Potency,[18],inactive
same,Potency,[16],inactive
same,viability change,[16],-0.627%
same,outcome,[12],inactive
same,outcome,[19],inactive
same,outcome,[17],inactive
same,outcome,[13],inactive
same,outcome,[14],inactive
CC(C)NNC(=O)c1ccncc1,Potency,[1],inactive
same,Potency,[2],inactive
same,Potency,[3],inactive
same,Potency,[4],inactive
same,outcome,[5],inactive
same,outcome,[6],inactive
same,outcome,[7],inactive
same,Potency,[8],inactive
same,Potency,[10],inactive
same,Potency,[15],inactive
same,Potency,[16],inactive
same,viability change,[16],1.54%
same,outcome,[12],inactive
same,outcome,[19],inactive
same,outcome,[13],inactive
same,outcome,[14],inactive
NC/C=C/C(=O)O,Potency,[1],inactive
same,Potency,[2],inactive
same,Potency,[3],inactive
same,Potency,[4],inactive
same,outcome,[5],inactive
same,outcome,[7],inactive
same,Potency,[8],inactive
same,Potency,[9],inactive
same,Potency,[10],inactive
same,outcome,[20],inactive
same,Potency,[15],inactive
same,Potency,[18],inactive
same,Potency,[16],inactive
same,viability change,[16],-0.253%
same,outcome,[12],inactive
same,outcome,[17],inactive
same,outcome,[13],inactive
same,outcome,[14],inactive
CC(C)(C)NCC(O)c1cc(O)cc(O)c1 (stereo unspecified),Potency,[1],inactive
same,Potency,[2],inactive
same,Potency,[3],inactive
same,Potency,[4],inactive
same,outcome,[5],inactive
same,outcome,[6],inactive
same,outcome,[7],inactive
same,Potency,[8],inactive
same,Potency,[10],inactive
same,Potency,[15],inactive
same,Potency,[18],inactive
same,activation,[11],0.438% (inactive)
same,Potency,[16],inactive
same,viability change,[16],2.92%
same,outcome,[12],inactive
same,outcome,[19],inactive
same,outcome,[13],inactive
same,outcome,[14],inactive
C(=C\c1ccccc1)/CN1CCN(C(c2ccccc2)c2ccccc2)CC1,Potency,[1],inactive
same,Potency,[2],inactive
same,Potency,[3],inactive
same,outcome,[5],inactive
same,outcome,[6],inactive
same,outcome,[7],inactive
same,Potency,[8],inactive
same,Potency,[9],inactive
same,Potency,[10],inactive
same,Potency,[15],inactive
same,Potency,[18],inactive
same,activation,[11],0.438% (inactive)
same,Potency,[16],inactive
same,viability change,[16],-2.4%
same,outcome,[12],inactive
same,outcome,[19],inactive
same,outcome,[13],inactive
same,outcome,[14],inactive
NC(=O)N1c2ccccc2C=Cc2ccccc21,Potency,[1],inactive
same,Potency,[2],inactive
same,Potency,[3],inactive
same,Potency,[4],inactive
same,Potency,[8],inactive
same,Potency,[10],inactive
same,Potency,[18],inactive
same,Potency,[16],inactive
same,viability change,[16],-0.0645%
same,outcome,[12],inactive
same,outcome,[19],inactive
same,outcome,[17],inactive
same,outcome,[13],inactive
same,outcome,[14],inactive
